Source: PubChem BioAssay AID686971 (National Center for Advancing Translational Sciences (NCATS), 2013)
Hit rate of the full screen: of about 360,000 compounds, about 7,500 (2.1%) were called active. Roughly 8% stayed inconclusive and do not appear here. Calls come from the whole dose curve; as a rule, active = well fitted cell-killing curve with a large enough effect; inconclusive = small, poorly fitted or top-dose-only effect, or effect the other way, or another doubt; inactive = no such curve, though single readings can be large or run the other way. Shown is part of a subset that was picked to be rich in actives.

Assay: qHTS for induction of synthetic lethality in tumor cells producing 2HG: qHTS for the HT-1080-IDH1KD cell line;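 for activity, negative = toxicity: 0% = DMSO wells and -100% = cell-free medium wells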
Conditions: HT-1080 IDH1 knockdown viability, ATP luminescence, 48 h; series mostly up to 46.1 µM; activity, negative = toxicity: at the top concentration
Method in brief: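 Viability of IDH1-knockdown HT-1080 fibrosarcoma cells was assessed by CellTiter-Glo after 48 h at 37 °C with titrated compound; concentration-effect curves were classified by fit quality and response size.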
Potency is the fitted concentration of half-maximal effect.

SMILES | activity, negative = toxicity | Potency
CC1Cc2[nH][nH]c(=O)c2C(C2CCCC2)O1 (centres undefined) | 2.64% (inactive) | –
CC(C)C1CC2=C(C(=O)OC(C)(C)O2)C(c2ccc(F)cc2)O1 (centres undefined) | 6.13% (inactive) | –
Cc1ccc(NC(=O)[C@H](Cc2ccccc2)NC(=O)CC[C@H]2O[C@@H](n3ccc(=O)[nH]c3=O)[C@H](O)[C@@H]2O)cc1C | 7.02% (inactive) | –
CN1c2ccc(C=O)c3c(C=O)ccc(c23)N(C)C1(C)C | – | 11.6 µM (active)
NC(Cc1ccc(F)cc1)c1csc(Nc2nncc3ccccc23)n1 (centres undefined) | – | 25.9 µM (active)
CC(C)(C)CC(=O)Nc1nnc(SCC(=O)NCc2cccs2)s1 | 1.04% (inactive) | –
c1ccc(Cn2nnc3c(NCC4CC4)ncnc32)cc1 | 1.82% (inactive) | –
Cc1c(CN2CCC(CO)(CCOc3ccccc3)CC2)[nH]c2ccc(Cl)cc12 | – | 23.1 µM (active)
Cc1nnc(SC(C)C(=O)c2c[nH]c3ccccc23)n1C1CC1 (centres undefined) | 8.97% (inactive) | –
O=c1[nH]c2cccnc2n(CCNc2ncc(C(F)(F)F)cc2Cl)c1=O | -16.6% (inactive) | –
Cc1cccc(NC(=O)c2nnn(-c3cccc(C(F)(F)F)c3)c2N)c1 | -17.8% (inactive) | –
COc1ccc(S(=O)(=O)N2CCC(C(=O)NCc3ccco3)CC2)cc1C | 5.29% (inactive) | –
O=C(NCCC1CCCCN1S(=O)(=O)c1ccc(F)cc1)C(=O)NC1CC1 (centres undefined) | 11.8% (inactive) | –
O=C1NC[C@H](CCCCN2C[C@H](Cc3ccc(O)cc3)N(CCc3ccccc3)C(=O)C2=O)N(CCc2ccccc2)C1=O | 4.14% (inactive) | –
COC(=O)c1ccc(CN2C(=O)C(Cc3ccccc3)ON=C2c2ncccc2C)o1 (centres undefined) | 17.4% (inactive) | –
C[C@H](CO)N1C[C@H](C)[C@@H](CN(C)C(=O)c2cnccn2)Oc2ncc(Br)cc2C1=O | 15.3% (inactive) | –
CCN(CC)CCN(C)C(c1ccnc2ccccc12)c1nnnn1-c1ccc2c(c1)OCCO2 (centres undefined) | -2.65% (inactive) | –
Cc1ccc(S(=O)(=O)NN=C2CC(C)(C)CC(=O)C2(C)C)cc1 | 0.409% (inactive) | –
O=CNc1cc(-c2ccc(C(=O)N3CCOCC3)cc2)cn2c(-c3ccc(F)cc3)cnc12 | – | 13 µM (active)
CC1=C/C(=N\OS(=O)(=O)c2ccccc2)C=CC1=O | – | 20 µM (active)
N#CCCN(C(=S)Nc1ccc(Cl)c(Cl)c1)C1CCCCC1 | -6.17% (inactive) | –
CCc1nc2ccc(C(=O)NC3CCN(Cc4ccccc4)CC3)cn2c1N(C)CCN1CCOCC1 | -19.7% (inactive) | –

SMILES | activity, negative = toxicity | Potency
CC1(C(=O)NCc2ccccc2)CSCC(=O)N1CCCn1ccnc1 (centres undefined) | 2.24% (inactive) | –
CCCCN1CC(C)(C)[C@H](CC(=O)Nc2ccc(Br)cc2)C1=O | 8.88% (inactive) | –
Cc1nc2ccccn2c(=O)c1NC(=O)c1ccc(Br)o1 | 8.09% (inactive) | –
COCCCNC(=O)c1cccc2c(-c3ccc(O)c(OC)c3)coc12 | -17.3% (inactive) | –
Cc1cc(C(=O)N/N=C/c2cc([N+](=O)[O-])cc(C)c2O)n[nH]1 | – | 16.4 µM (active)
C=CCC[C@H](CCCCC)OC(=O)/C=C/[C@H](O)[C@@H](O)C[C@@H](O)CC=C | -19.9% (inactive) | –
Cc1cc(Br)cn2c(Cc3ccccc3C(F)(F)F)c(C3CCCCC3)nc12 | -2.39% (inactive) | –
Cc1cc(C)n(CC(O)CN(c2ccccc2)S(=O)(=O)c2ccc3ccccc3c2)n1 (centres undefined) | -8.66% (inactive) | –
CN1OC[C@@H]2CN[C@H](c3ccc(-c4ccccc4)cc3)C[C@@H]21 | -1.25% (inactive) | –
CC(Nc1nc(C(F)(F)F)nc2ccccc12)c1cccs1 (centres undefined) | – | 16.4 µM (active)
O=C(CN1C(=O)NC2(CCc3ccccc32)C1=O)NC1CCCCC1 (centres undefined) | 0.155% (inactive) | –
NC(=O)CSc1nnc(-c2cccc(S(=O)(=O)N3CCOCC3)c2)o1 | -2.93% (inactive) | –
COc1ccc(C(=O)Nc2ccccc2C(=O)N/N=C/c2ccc(O)c(OC)c2)cc1 | – | 6.51 µM (active)
Brc1ccc(-c2noc(-c3ccccc3)n2)o1 | -0.934% (inactive) | –
CSc1ccc(CNC(=O)C2(C)CCCN2C)cc1 (centres undefined) | -1.05% (inactive) | –
c1ccc2c(c1)nnn2-c1ccncc1 | -7.3% (inactive) | –
Cc1ccc(-c2cnc(C(O)c3cccc(C)c3C)[nH]2)cc1 (centres undefined) | 3.28% (inactive) | –
CC(=O)N(Cc1cc(=O)[nH]c2ccccc12)c1ccc(C)cc1C | -12.4% (inactive) | –
CC(=O)Nc1cc(-c2ccc(N3CCN(C)CC3)cc2)cn2c(-c3ccc(F)cc3)cnc12 | – | 23.1 µM (active)
CC(C)NC(=O)C1(C)CCCCCN1C(=O)c1ccc(-c2ccccc2)cc1 (centres undefined) | 11.9% (inactive) | –
CC1(C(=O)NS(=O)(=O)c2ccccc2Cl)CCN1C(=O)c1cccc(F)c1 (centres undefined) | 8.85% (inactive) | –
COc1ccc(C(CNC(=O)CSc2ccccc2)N2CCOCC2)cc1 (centres undefined) | 5% (inactive) | –

SMILES | activity, negative = toxicity | Potency
Cc1c(C(=O)N/N=C/c2ccccc2)[nH]c2c([N+](=O)[O-])cccc12 | – | 0.517 µM (active)
N#Cc1ccc(C(C(=O)NCc2ccccc2)n2c(=O)c(-c3ccco3)nc3ccccc32)cc1 (centres undefined) | -2.37% (inactive) | –
Cc1ccsc1C(=O)OCC(=O)c1cc(C)n(CC2CCCO2)c1C (centres undefined) | 1.21% (inactive) | –
O=S1(=O)CCN(C2CCCCCCCCCCC2)CC1 | 6.35% (inactive) | –
CCCCC(=O)N(C)c1c(CC)nc2c(OCc3ccc(S(C)(=O)=O)cc3)cccn12 | 13.3% (inactive) | –
CN(C)CCNC(=O)Nc1cccc(Cl)c1Cl | -6.77% (inactive) | –
CC1C(=O)N(Cc2cn(Cc3ccco3)nn2)CCS(=O)(=O)N1Cc1ccc(-c2cccc(CO)c2)cc1 (centres undefined) | -0.032% (inactive) | –
Cc1ccc(C(=O)N/C(=C/c2ccc(-c3cccc([N+](=O)[O-])c3)o2)C(=O)NCCCN(C)C)cc1 | – | 14.6 µM (active)
COc1ccc(-c2cc(C(=O)N/N=C/c3cccnc3)c3ccccc3n2)c(OC)c1 | -17.1% (inactive) | –
COc1ccc(-c2c(C)cc3oc(=O)cc(-c4ccccc4)c3c2C)cc1OC | 5.89% (inactive) | –
CCC(C)C(=O)Nc1ccccc1N1CCN(c2ccc(F)cc2)CC1 (centres undefined) | -20.9% (inactive) | –
O=C(O)c1ccc(NC(=O)c2cn(-c3ccccc3)nc2-c2ccc(Cl)cc2)cc1 | – | 20.6 µM (active)
COc1ccc(-c2nc3ccccc3c(=O)n2CCc2ccc(O)cc2)cc1 | -2.66% (inactive) | –
O=C(Nc1ccc(Cl)cc1)Nc1nnc(/C=C/c2ccccc2)s1 | -6.97% (inactive) | –
CC1(c2ccccc2)NC(=O)N(CC(=O)Nc2cc(Cl)ccc2N2CCOCC2)C1=O (centres undefined) | -1.21% (inactive) | –
COc1ccc(COC(=O)NC(C(=O)O)c2ccccc2)cc1 (centres undefined) | -4.08% (inactive) | –
COc1ccc(C)cc1S(=O)(=O)N1CCN(S(=O)(=O)c2cc(C(=O)O)ccc2C)CC1 | 9.87% (inactive) | –
COc1ccc(Cn2c(=O)[nH]c3cc(C(=O)N4CCN(C(=O)c5ccco5)CC4)ccc3c2=O)cc1 | 3.12% (inactive) | –
CNC(=O)C1CN(C(=O)c2cccc(S(=O)(=O)N3CCc4ccccc43)c2)c2ccccc2O1 (centres undefined) | -22% (inactive) | –
Cc1ccc(-c2csc(NC3OC(=O)c4ccccc43)n2)cc1 (centres undefined) | – | 11.6 µM (active)
